Our source for the inhibition values is PubChem BioAssay AID504766 (The Scripps Research Institute Molecular Screening Center, 2011).

Structures are written as SMILES. Among all 340,000 compounds or so, about 3,400 (1%) were called active. This is one part of a sample in which actives are shown more often than they occur. A number with no mark means an inactive call.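 Rule for the calls: active = inhibition above the mean over all tested compounds plus 3 SD (cut at about 4.2% in these data); inactive = the rest.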

For this assay, the target named is Nuclear receptor subfamily 0 group B member 1 (Homo sapiens) (UniProt P51843). Nature of the assay: DAX1 (NR0B1) inhibitors, primary screen, cell-based, HEK293, Gal4-DAX1, luciferase luminescence (AID 504766).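 Note: 0% = DAX1-transfected cells with DMSO and 100% = empty-vector control cells with DMSO; inhibition shows as a rise in luminescence from relieved DAX1 repression.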 To be noted: HEK293 Gal4-DAX1 luciferase reporter, at 6.75 µM, active compounds read high.
Nuclear receptor subfamily 0 group B member 1 (Homo sapiens), sequence (P51843 207-470 limits assumed): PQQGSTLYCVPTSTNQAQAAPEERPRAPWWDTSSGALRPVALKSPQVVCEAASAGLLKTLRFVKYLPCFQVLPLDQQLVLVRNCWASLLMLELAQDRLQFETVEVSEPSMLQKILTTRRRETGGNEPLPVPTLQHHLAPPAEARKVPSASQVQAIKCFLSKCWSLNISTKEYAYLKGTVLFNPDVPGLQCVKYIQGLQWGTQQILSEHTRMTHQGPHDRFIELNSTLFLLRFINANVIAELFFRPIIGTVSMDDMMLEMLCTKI
`C[C@H](CO)N1C[C@H](C)[C@@H](CN(C)Cc2ccc3c(c2)OCO3)OCc2cnnn2CCCC1=O`: the inhibition was 0.31%.
`COc1cc(-c2nnc(NC(=O)CS(=O)(=O)c3ccc(Cl)cc3)o2)cc(OC)c1OC`: the inhibition was 0.2%.
Then `O=C(Nc1ccc(C2CC2(Cl)Cl)cc1)c1cccc([N+](=O)[O-])c1` (centres undefined), with 4.49% (active); and `CNS(=O)(=O)c1ccc2c(c1)[nH]c(=S)n2C`, with 0.47%; and `Cc1cccc(C(=O)NC2CCN(CC(=O)Nc3cccc(Cl)c3)CC2)c1`, with 0.29%.
In the case of `C[C@@H]1CN([C@H](C)CO)C(=O)c2cc(Br)cnc2O[C@@H]1CN(C)Cc1cncnc1`, the inhibition is 0%.
Take `CC(Sc1nnnn1C)C(=O)NC(=O)NC1CCCCC1` (centres undefined): the inhibition was 4.23% (active).
Regarding `COCOCCn1cc(CN2CCS(=O)(=O)N(Cc3ccc(-c4cccc(N(C)C)c4)cc3)C(CC(C)C)C2=O)nn1` (centres undefined), the inhibition is 2.25%.
Then `COCCNC(=O)COc1ccc(N(C)S(=O)(=O)c2ccc3ccccc3c2)cc1`, with -1.92%.
For `CCn1c(SCC(=O)Nc2ccc3c(c2)OCCO3)nnc1-c1ccncc1`, the inhibition is 6.79% (active).
Then `N/C(=N\OC(=O)c1ccc([N+](=O)[O-])cc1)c1ccccn1`, with 0.14%; and `O=S(=O)(c1cccc(C(F)(F)F)c1)N1c2ccccc2-n2cccc2C1c1cccnc1` (centres undefined), with 0.07%; and `COc1cc(OC)c(C(=O)NC2CC(C)(C)NC(C)(C)C2)cc1OC`, with 0.81%.
For `O[C@H]1CN(Cc2cccs2)[C@@H](c2ccc(Cl)cc2)C[C@@H]1n1cc(C2CC2)nn1` the value was 0.8%; for `CCOC(=O)N1CCN(Cc2nc(Cc3cccc(C(F)(F)F)c3)no2)CC1`, 4.88% (active); for `Cc1ccccc1Nc1nc(N)nc(CSc2ccccc2)n1`, 3.71%.
For `Cc1cc(N=Nc2ccc3ccccc3c2)ccc1O` the value was 4.42% (active).
For `O=C(Nc1ccc(S(=O)(=O)N2CCCCC2)cc1)C1CC(=O)N(c2ccc(F)cc2)C1` (centres undefined), the inhibition is -1.03%.
In the case of `CC(=O)c1sc(N/N=C/c2ccc(C(C)C)cc2)nc1C`, the inhibition is 0.37%.
Then `N#Cc1ccsc1NC(=O)CN1CCN(S(=O)(=O)c2cc(Cl)ccc2Cl)CC1`, with -0.1%.
Turning to `CC(NC(=O)c1cc(=O)[nH]c2ccccc12)c1ccc(F)cc1F` (centres undefined), the inhibition was 0.16%.
Then `O=C(C1CCC1)N1CCN(c2ccccc2)CC1`, with 0.59%.
Then `CCCCN(C(C)=O)c1ccc2c(c1)C1CC2CCN1Cc1ccccc1` (centres undefined), with 1.48%; and `C=CCn1nc(C(=O)OCC)cc1-c1sc(NC(=O)c2ccccc2)nc1C`, with -1.54%; and `O=Cc1ccc(OCc2cn3ccccc3n2)cc1`, with 7.12% (active).
For `COc1cccc(OC)c1C(=O)Nc1ccc2c(c1)n(C)c(=O)n2C`, the inhibition is 1.46%.
Turning to `Cn1nc(-c2ccccc2)c2cc([N+](=O)[O-])ccc21`, the inhibition is 0.55%.
For `COc1ccc2nc(SCc3ccccc3)nc(C)c2c1` the value was 4.59% (active); for `COC(=O)c1sc(SC)c(S(=O)(=O)C(C)C)c1N/N=C(\C#N)S(=O)(=O)c1ccccn1`, 4.53% (active).
Then `O=C(Nc1cccc([N+](=O)[O-])c1)c1ccc2c(c1)OCO2`, with 0.29%.
Take `COc1cc2[nH]c(=S)n(Cc3ccc(F)cc3)c(=O)c2cc1OC`: the inhibition was -0.72%.
Take `Cc1ccc(C=O)c([B-](F)(F)F)c1`: the inhibition was -0.38%.
On to `C[C@H]1CN([C@@H](C)CO)C(=O)c2cc(-c3cccc(F)c3)cnc2O[C@@H]1CN(C)S(C)(=O)=O`, for which the inhibition is 3.06%.
Then `O=S(=O)(c1ccc(NC(=S)NN=C(C2CC2)C2CC2)cc1)N1CCOCC1`, with -0.03%; and `Cc1ccc(S(=O)(=O)N(CCc2ccccc2)c2ccc3c(c2)C2CC3CCN2C(=O)OCc2ccccc2)cc1` (centres undefined), with -0.92%; and `COc1ccc(NC(=O)CSc2nnnn2-c2cccc(OC)c2)cc1`, with 0.03%.
Turning to `CCN(CC)C(=O)C1=C(C)N(Cc2ccc(C(C)(C)C)cc2)C(=O)C(CC(=O)NCc2cccc3ccccc23)C1` (centres undefined), the inhibition is -0.14%.
On to `COc1ccc(NC(=O)C[C@H]2C(=O)N(CCc3ccccc3)C[C@@H]2C)cc1`, for which the inhibition is 0.1%.
For `COc1ccc2c(c1OC)C(=O)OC2Nc1nc(-c2ccccc2)cs1` (centres undefined) the value was 0.66%; for `Cn1nc(N)c2ncc(C(Cl)(Cl)Cl)nc21`, 0.87%.
With `COC(=O)C(Cc1c[nH]c2ccccc12)NC(=O)CCNC(=O)c1ccco1` (centres undefined), the inhibition is 0.93%.
As for `CCOC(=O)c1cc(-c2sc(NC(=O)c3ccccc3)nc2C)n(-c2ccc(Br)cc2)n1`, the inhibition is -0.34%.
Then `CC(=O)OCCC(C)C`, with 5.92% (active); and `CN(C)c1ccc(-c2nnc(-c3cccnc3)o2)cc1`, with 2.53%.
For `CCc1cc(-c2nnn(CCC3COCCO3)c2CC)ccc1-c1cn(Cc2ccc3ccccc3c2)nn1` (centres undefined) the value was -3.79%.
For the compound `COc1ccccc1OCCNC(=O)CCNC(=O)c1ccccc1Cl`, the inhibition is 0.98%.
For `CCN(C(=O)Nc1cccc2ccccc12)c1ccccc1`, the inhibition is 0.32%.
Consider `Cc1csc(=O)n1CCC(=O)OCC(=O)Nc1ccc(N2CCOCC2)cc1`, for which the inhibition was 0.99%.
Turning to `Cc1csc(NC(=O)CN2CCCCCC2)n1`, the inhibition is 1.37%.
Then `CCCCCCNC(=O)O[C@H]1CN(C(=O)OC(C)C)N(C(=O)OC(C)C)[C@@H]2CN(S(=O)(=O)c3ccc(C)cc3)C[C@]12O`, with 0.72%; and `CCNc1nc(-c2cc3ccccc3o2)cs1`, with 4.56% (active); and `Cc1ccc(-c2ccc(CN3C(C(C)C)C(=O)N(Cc4cn(CCC5OCCO5)nn4)CCS3(=O)=O)cc2)cc1` (centres undefined), with -1.47%.
Consider `COc1ccccc1-n1c(SCC(=O)Nc2ccc(Cl)cc2)nc(O)c(Cc2ccccc2)c1=O`, for which the inhibition is 1.11%.
For `O=C1c2ccccc2C(=O)c2c1cccc2N1CCN(CCO)CC1`, the inhibition was 0%.
Then `Cc1cc(C)c2cc(C#N)c(N3CCNCC3)nc2c1`, with 0.35%; and `COc1ccc(-c2ccc(CN3C(C(C)C)C(=O)N(Cc4cn(CC5CCCCC5)nn4)CCS3(=O)=O)cc2)cn1` (centres undefined), with -0.57%; and `NC(=O)c1c(NC(=O)c2ccccc2)sc2c1CCCC2`, with 4.41% (active).
Then `COc1ccc(NC2CCCN(C(=O)c3ccccc3-c3ncc[nH]3)C2)cc1` (centres undefined), with -0.18%; and `COc1ccc([C@H]2N[C@]3(CCCN(Cc4ccco4)C3=O)[C@H]3C(=O)N(C)C(=O)[C@@H]23)cc1`, with 0.93%; and `O=C(CC(c1ccccc1)c1ccccc1)NCC(O)c1ccc([N+](=O)[O-])cc1` (centres undefined), with 0.2%.
Then `CC1CCC2(CC1)NC(=O)N(CC(=O)NCc1ccco1)C2=O` (centres undefined), with 3.52%; and `COc1ccc(NC(=O)C2COc3ccccc3O2)cc1` (centres undefined), with 5.29% (active).
`C[C@@H]1CN([C@H](C)CO)C(=O)CCCn2cc(nn2)CO[C@H]1CN(C)S(C)(=O)=O`: the inhibition was 0.1%.
Then `CCCOC(=O)c1[nH]c2c(c1C)C(=O)CC(c1cccs1)C2` (centres undefined), with 1.32%; and `COc1cc(NC(=O)CSc2nnc3ccc(-c4ccncc4)nn23)cc(OC)c1`, with 0.29%; and `CC1=C(C(=O)N2CCOCC2)CC(CC(=O)NCCN2CCOCC2)C(=O)N1CCC1=CCCCC1` (centres undefined), with 1.93%.
For `CCc1cc(C(=O)N(CC)CC(=O)Nc2c(F)cccc2F)sc1C` the value was 1.94%; for `O=C(CN1C(=O)NC2(CCCC2)C1=O)NCC1CCCO1` (centres undefined), 10.2% (active).
For the compound `COC(=O)c1c(NC(=O)CSc2nncs2)sc2c1CCCCC2`, the inhibition is -1.11%.
Consider `COc1cccc(OC)c1C(=O)NC(=S)Nc1ccc(N2CCOCC2)c(Cl)c1`, for which the inhibition was 0.83%.
For `COc1ccccc1C(=O)Nc1ccc(NC(=O)c2ccco2)c(C)c1` the value was -0.21%; for `CCCN(C(=O)CSc1nnnn1C)c1c(N)n(Cc2ccccc2)c(=O)[nH]c1=O`, 5.42% (active); for `COc1ccccc1-c1n[nH]nc1C1=CC(=O)CC(C)(C)C1`, 1.58%.
Consider `CCCSc1nc(NCc2ccco2)c2c3c(sc2n1)COC(C)(CC)C3` (centres undefined), for which the inhibition was 1.15%.
Consider `Cc1nc(-c2ccccc2)sc1C(=O)/C=C/c1ccccc1`, for which the inhibition is 5.32% (active).
For the compound `Cc1cccc(Oc2c([N+](=O)[O-])c(=O)n(C)c3ccccc23)c1`, the inhibition was 5.15% (active).
For `O=C(NCC(=O)N(c1ccccc1)C(C(=O)NCC1CCCO1)c1ccccc1)c1cccs1` (centres undefined) the value was -0.74%; for `O=C(CCc1ccc(S(=O)(=O)N2CCOCC2)cc1)NN=C1CCCCCCC1`, 0%; for `O=C(COC(=O)c1ccc(F)cc1)NCCCc1ccccc1`, 1.34%.
For `COc1ccc(NC(=O)COC(=O)C2COc3ccccc3O2)cc1` (centres undefined) the value was 0.47%; for `Cc1cc(Nc2ccc(Br)cc2)nc2ccccc12`, 5.55% (active).
For the compound `COc1ccc(N2CCN(C(=O)CCc3nc(-c4ccc(C)cc4)no3)CC2)cc1`, the inhibition is -0.22%.
For `COc1ccc(C(=O)NC2=NCCS2)c(OC)c1` the value was 0.9%; for `Cn1c(=O)n(C)c2cc(C(=O)Nc3ccc4c(c3)OCO4)ccc21`, 13.2% (active).
For `C[C@H](CO)N1C[C@H](C)[C@@H](CN(C)S(=O)(=O)c2ccc(F)cc2)OCc2cnnn2CCCC1=O`, the inhibition is 0.91%.
For the compound `COc1ccc(C(=O)OCC(=O)NCC2CCCO2)cc1[N+](=O)[O-]` (centres undefined), the inhibition was 4.91% (active).
In the case of `CC1(C)COC(c2cccn2Cc2ccccc2Cl)=N1`, the inhibition is 5.28% (active).
For `COc1ccc(NC(=O)CCC(=O)N2CCN(S(=O)(=O)c3ccc(C)cc3)CC2)c(OC)c1` the value was -2%; for `OCCC1CN(Cc2cccc(OC3CCCC3)c2)CCN1Cc1ccsc1` (centres undefined), 5.86% (active); for `COc1ccc(C=C2CCC3C(CCCC34OCCO4)C2=O)cc1` (centres undefined), 1.37%.
For `O=C(c1ccc(CS(=O)Cc2ccccc2Cl)o1)N1CCN(c2ccccc2)CC1` (centres undefined) the value was 0.5%.
Then `Cc1ccc(NC(=O)/C(=C\c2ccccc2)NC(=O)c2ccco2)cc1`, with 0.33%.
On to `O=C(Nc1ccc2c(c1)OCO2)c1ccc(N2C(=O)c3ccccc3C2=O)cc1`, for which the inhibition is 0.86%.
Regarding `COc1ccc(N)cc1NC(=O)CN1CCOCC1`, the inhibition was 1.8%.
